Data as given in PubChem BioAssay AID493194 (Broad Institute, 2011).
Potency and affinity values are given separately. Results filed as inconclusive are left out. Active and inactive are the calls of the source.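 Rule for the calls: active = a valid curve of falling signal whose half-effect concentration is at most ten times the top tested dose; inconclusive = flat curve at 30 to 70% inhibition, or poor fit; inactive = signal rise, flat within 30%, or potency beyond limit.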

These compounds were tested against Scavenger receptor class B member 1 (Mus musculus) (UniProt Q61009) (assay: inhibitors of SR-BI mediated HDL lipid uptake, dose response, ldlA[mSR-BI] cells, fluorescence, cherry pick (AID 493194;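 note: CHO cells lacking LDL receptor and overexpressing mouse SR-BI; cellular uptake of fluorescently labeled HDL measured as cell fluorescence; 0% = median of neutral control wells and -100% = median of positive control wells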)). Details: CHO ldlA[mSR-BI] DiI-HDL uptake fluorescence, 3 h; series mostly up to 35 µM; activity change, negative = inhibition: at the top concentration.
Sequence of Scavenger receptor class B member 1 (Mus musculus) (Q61009 whole entry, looked up): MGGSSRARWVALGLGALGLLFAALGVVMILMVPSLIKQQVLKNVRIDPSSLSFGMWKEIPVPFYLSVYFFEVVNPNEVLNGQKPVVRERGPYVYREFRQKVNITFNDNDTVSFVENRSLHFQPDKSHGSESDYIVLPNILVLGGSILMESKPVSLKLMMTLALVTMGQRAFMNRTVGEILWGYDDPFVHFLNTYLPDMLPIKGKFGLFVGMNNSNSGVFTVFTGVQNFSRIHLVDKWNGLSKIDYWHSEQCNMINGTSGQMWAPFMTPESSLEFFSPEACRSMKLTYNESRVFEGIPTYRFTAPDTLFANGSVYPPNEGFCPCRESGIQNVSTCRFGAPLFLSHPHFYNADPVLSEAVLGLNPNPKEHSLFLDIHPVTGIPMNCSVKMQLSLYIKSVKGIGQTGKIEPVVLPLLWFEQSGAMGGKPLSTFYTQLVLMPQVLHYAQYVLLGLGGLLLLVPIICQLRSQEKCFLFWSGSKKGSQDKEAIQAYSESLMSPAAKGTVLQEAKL

SMILES | activity change, negative = inhibition
Cc1ccc(-c2cc(-c3ccc(C)cc3O)[nH]n2)cc1 | -5.14% (inactive)
Cc1ccc(-c2cc(C(F)F)n3ncc(C(=O)N4CCN(c5cccc(C)c5C)CC4)c3n2)cc1 | 10.1% (inactive)
COc1ccc(C)cc1N(CC(=O)NC1CCCC1)C(=O)Cn1nnc(-c2ccc(C)o2)n1 | 0.096% (inactive)
COc1cccc(-c2csc(N3CCN(C(=S)Nc4cccc(Cl)c4)CC3)n2)c1 | -32.3% (inactive)
O=C(NCc1ccccc1Cl)C1CCN(C(=O)c2sccc2-n2cccc2)CC1 | -19.4% (inactive)
CCN(CC)C(=O)c1cccc(NC(=O)c2cc(C3CC3)nc3c2cnn3C(C)C)c1 | -26.8% (inactive)
CCC(=O)Nc1ccccc1-c1nnn(CC(=O)N2c3ccccc3CC2C)n1 (stereo unspecified) | 3.68% (inactive)
N#Cc1ccc(Nc2nc(-c3ccc(O)cc3O)cs2)cc1C(F)(F)F | 5.41% (inactive)
COC(=O)c1c(C)[nH]c(C(=O)C(C)OC(=O)C2CC(=O)N(c3ccc(C)cc3)C2)c1C (stereo unspecified) | -23.5% (inactive)
c1ccc(COn2c(-c3ccccc3)nc3c2CCc2nonc2-3)cc1 | -12.6% (inactive)
COc1ccc(OC)c(CCNC(=O)c2ccc3c(c2)N(Cc2ccccc2)CCS3)c1 | 62.2% (inactive)
O=C(Nc1cccc(NC(=O)c2ccccc2Cl)c1)c1ccc(F)cc1 | 52.6% (inactive)
CCC(C)(C)NC(=O)C(c1ccc(C)cc1)N(Cc1cccs1)C(=O)c1ccc2c(c1)OCCO2 (stereo unspecified) | -5.45% (inactive)
CCCCn1nc2cc(C(=O)NC3CCCc4ccccc43)ccc2c1OCC (stereo unspecified) | -28% (inactive)
Cc1c(C(=O)Nc2cccc(Cl)c2)c2ccccn2c1CCc1ccncc1 | 1.1% (inactive)
COc1ccc(N2CC(C(=O)NCCc3ccc(Cl)cc3)CC2=O)c(OC)c1 (stereo unspecified) | -7.36% (inactive)
